Giardia FBPA inh: blocks Giardia fructose-bisphosphate aldolase activity; A8B2U2; AID 2451; Potency, µM (top dose mostly 59.6 µM), without a hit: top-dose activity, negative = inhibition, actives largely listed as inhibitors; 0.71% of 290,000 active; purified Giardia FBPA; further: potency means the concentration at half of the fitted maximal effect; on the % scale 0 is the no-effect control and ±100 the full control effect; nearly all actives have a fitted effect of over 55% in size
Target sequence (A8B2U2 whole entry, looked up): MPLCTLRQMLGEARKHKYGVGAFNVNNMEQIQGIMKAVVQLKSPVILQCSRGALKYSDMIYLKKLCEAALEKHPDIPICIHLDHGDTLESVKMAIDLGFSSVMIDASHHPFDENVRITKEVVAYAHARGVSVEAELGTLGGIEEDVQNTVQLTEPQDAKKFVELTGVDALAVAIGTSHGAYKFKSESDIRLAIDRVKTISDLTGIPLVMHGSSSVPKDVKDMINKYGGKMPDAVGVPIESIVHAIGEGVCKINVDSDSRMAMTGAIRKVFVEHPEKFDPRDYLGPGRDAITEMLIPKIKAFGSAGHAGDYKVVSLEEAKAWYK
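Giardia FBPA (40 nM reagent) was preincubated 10 min at RT with compound (up to 57.5 uM final), then substrate plus GAPDH/TPI/NAD/arsenate coupling system with diaphorase/resazurin was added; resorufin fluorescence (525/598 nm) was read after 20 min.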
Cycloheximide cs: affects cycloheximide protein synthesis inhibition readout, counter-screen; cell reporter, cycloheximide protein synthesis inhibition counterscreen; max response, %; 12% of 300,000 active; AID 2314; in the data active means max response mostly above about 13%, no sharp cut-off; inactive means mostly below about 14%; further: read at 38.3 µM for the half of the compounds with a filed dose; 0% is about no effect
NS1 inh: influenza NS1 inhibition; Potency, µM (titrated, usually from 46.1 µM), for the others: at the highest dose activity, positive = more growth; 0.4% of 270,000 active; calls by dose curve; further: potency means the concentration at half of the fitted maximal effect; actives are rising curves; nearly all actives have a fitted effect of over 50% in size
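S. cerevisiae expressing influenza A NS1, grown in glucose, washed, then diluted 1:100 into pH 6.0 -URA galactose medium with 23 nl compound. Growth recovery read as OD600; NS1-free strain serves as control.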
Shiga inhibitor: blocks Shiga toxin action in Vero cells; Vero cells, Shiga toxin protein synthesis inhibition reporter; inhibition, % at 38.7 µM; 9.2% of 290,000 active; AID 2315; in the data active means inhibition mostly above about 28%, no sharp cut-off; inactive means mostly below about 43%; further: 0% is about no effect
Pf growth 96h: P. falciparum growth inhibition at 96 hours; P. falciparum luciferase reporter growth, 96 h; Potency, µM (series often up to 28.7 µM), for inactives: top-dose activity change, negative = inhibition, hits mostly inhibitors; 6.9% of 320,000 active; AID 504834; further: potency means the concentration at half of the fitted maximal effect; on the % scale 0 is the no-effect control and ±100 the full control effect
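96 h incubation, 37 C, 5% CO2, of luciferase-reporter P. falciparum-infected RBCs (2% hematocrit, 0.05% parasitemia final) with test compounds; endpoint luminescence.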
Pf growth 48h: P. falciparum growth inhibition at 48 hours (one generation) | P. falciparum luciferase growth in erythrocytes, 48 h | Potency, µM (top dose mostly 28.7 µM), for the others: top-dose activity change, negative = inhibition, actives largely listed as inhibitors | AID 504832 | 5.9% of 310,000 active; further: potency means the concentration at half of the fitted maximal effect; on the % scale 0 is the no-effect control and ±100 the full control effect
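First compound was added to culture medium, then infected red cells at 0.1% parasitemia and 2% hematocrit (final). After incubation at 37 C under 5% CO2, luciferase detection reagent was dispensed and light output recorded.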
Starred values were filed as active, the others as inactive; ? = inconclusive; · = not tested or not shown; [ ] = remark or other dose. In the library only some 21% were active in any assay of this set; here they are far more common. Unless noted, the call rests on the fitted dose curve; in most records, active means well fitted curve in the direction sought with a large enough effect; inconclusive means small, poorly fitted or top-dose-only effect, or another doubt; inactive means no such curve, though single readings can be large; an effect the other way counts as inactive or inconclusive.

SMILES | Giardia FBPA inh | Cycloheximide cs | NS1 inh | Shiga inhibitor | Pf growth 96h | Pf growth 48h
O=C(NCc1cccs1)C1CCCN1C(=O)Nc1ccccc1[N+](=O)[O-] (stereo unspecified) | 5% | -2 | 13% | -7 | ? | 23%
COc1ccc(Cn2c(=O)[nH]c3cc(C(=O)N4CCN(Cc5ccccc5)CC4)ccc3c2=O)cc1 | 1% | -1 | -21% | 11 | -2% | ?
O=C(CSc1nnc(-c2ccccc2Cl)o1)N1CCCC1 | -4% | 51* | 14% | 73* | 1% | 103%
CC/C(Cc1ccccc1)=N/NC(=O)c1cccc(Br)c1 | 0% | 16 | 1% | 47* | 12% | 6%
C/C(=N\NC(=O)c1ccc(N)cc1)C1CC1 | · | 40* | 5% | 39* | 27% | 8%
CCCc1cc(C(=O)Nc2ccc(F)cc2F)no1 | -2% | 58* | -12% | 74* | 9% | ·
C=CCN1C(=O)C2C(C(=O)NC3CCCC3)C3(C)C=CC2(O3)C1C(=O)NC1CCCC1 (stereo unspecified) | 3% | -4 | 9% | -6 | -8% | 20%
COc1cc(NC(=O)c2cc([N+](=O)[O-])ccc2NC(=O)CNC2CCCCC2C)cc(OC)c1 (stereo unspecified) | 4% | -3 | 6% | -5 | 36% | 0.41µM*
CC(C)CC(=O)Nc1ccc(C(=O)Nc2cccc(O)c2)cc1 | -4% | 32* | 4% | 74* | ? | 157%
COc1ccc(S(=O)(=O)NCCCn2ccnc2)cc1Cl | 5% | -1 | 10% | 1 | 19% | 0%
COc1ccc(CC(=O)Nc2ccc(C(=O)NC(C)(C)C)cc2)cc1OC | 5% | -3 | 4% | 2 | ? | -16%
O=C(NCCCCCCNC(=O)c1cccs1)c1cccs1 | -3% | -3 | 7% | -7 | 28% | 3%
CCOC(=O)c1c(S(=O)(=O)NCC(=O)NCc2ccccc2Cl)c(C)n(C)c1C | 3% | 0 | -7% | -6 | 8% | 23%
Cc1sc(NC(=S)NC(=O)CCc2ccccc2)c(C(N)=O)c1C | ? | -1 | 2% | 11 | 48% | 24%
Nn1cc(-c2ccccc2)nc1SCC(=O)N1CCN(S(=O)(=O)c2ccc(Cl)cc2)CC1 | 0% | -2 | -21% | 16 | ? | ?
Cc1ccccc1S(=O)(=O)Cc1ccc(C(=O)NC2CCCCC2)o1 | 7% | 3 | 1% | -5 | 25% | 11%
O=C(Cc1ccccc1)Nc1c[nH]c(=O)[nH]c1=O | -5% | 5 | 13% | -8 | ? | 4%
CCn1c(CNC(=O)c2ccccc2Br)nnc1SCC(=O)NC1=NCCS1 | · | -1 | 2% | -8 | 14% | -8%
COc1ccccc1C(=O)Nc1ccc(Br)c2cccnc12 | -5% | -2 | -4% | 9 | ? | -4%
CCc1nn(C(CC)C(=O)NCCCN2CC(C)CC(C)C2)c(=O)c2cc3oc(C)cc3n12 (stereo unspecified) | · | -3 | -12% | 10 | 0.19µM* | ?
COc1ccc(CC(=O)N(Cc2ccccc2)c2cccc(C)c2)cc1OC | · | -1 | -11% | -12 | 10µM* | ?
CCC(C)(C)C(=O)Nc1nnc(CCc2ccccc2)s1 | -2% | 39* | -5% | 80* | 1% | 45%
COc1cccc(CNCc2ccc(OC)c3ccccc23)c1OC | ? | -2 | 0% | 4 | ? | ?
COc1ccc(Oc2ncc3nc(C)c(=O)n(C4CC4)c3n2)cc1 | -10% | · | · | · | · | ·
COC(=O)CC1COc2ccccc2N1S(=O)(=O)c1ccc(OC)cc1 (stereo unspecified) | 3% | -6 | -8% | -4 | ? | ?
SMILES | Giardia FBPA inh | Cycloheximide cs | NS1 inh | Shiga inhibitor | Pf growth 96h | Pf growth 48h
COc1ccc(NC(=O)CN2CCN(CC(=O)Nc3ccc(F)cc3F)CC2)cc1 | 0% | 24* | 0% | 30* | -6% | 14%
Nc1nc(Nc2ccccc2)nc2c1ncn2[C@@H]1O[C@H](CO)[C@H](O)[C@H]1O | 2% | · | -3% | · | · | ·
NC(CSCC(=O)O)C(=O)O (stereo unspecified) | 7% | 5 | · | -4 | 5% | 9%
O=C1CN(c2ccccc2)C(=S)N1C(=O)c1ccc(Br)cc1 | -14% | 43* | -6% | 96* | ? | 154%
COc1ccc(OC)c(Cc2nnc(CCC(=O)NC3CCCCCCC3)o2)c1 | 2% | 33* | -1% | 77* | ? | -18%
CCn1c(C)c(C(=O)c2ccccc2)c(C#N)c1C(=O)O | -7% | 21* | -6% | 25 | 18% | 21%
Nc1ccc(Cl)c(-c2nc3ncccc3o2)c1 | 1% | 43* | 6% | 59* | -13% | 35%
N#Cc1nc(-c2cccs2)oc1NCc1ccco1 | -1% | 18* | -53% | 28 | · | -10%
CCOC(=O)c1c(C)[nH]c(C)c1C(=O)COc1ncnc2cc([N+](=O)[O-])ccc12 | -6% | -3 | · | 3 | -64% | ?
CCOc1ccc(NC(=O)c2ccc(CN3CCc4ccccc4C3)cc2)cc1 | -9% | 1 | 14% | 2 | 5.2µM* | -10%
CCc1ccc2nc(Nc3ccc(OC)cc3OC)c(C#N)cc2c1 | -4% | 1 | 4% | -2 | 3% | 14%
COc1ccc(C(=O)NCc2ccccc2CN2CCCC2)cc1S(=O)(=O)Nc1ccc(C)cc1 | · | · | · | · | 4.1µM* | 10µM*
O=C(OCC(=O)c1cccs1)c1ccccc1 | -4% | 31* | ? | 51 | -14% | 137%
COC(=O)N1C2(C=CC1(C)C(=O)NCc1ccc(N(C)C)cc1)CCCCC2 (stereo unspecified) | -10% | · | · | · | · | ·
COc1ccc(OCCN2CCN(C(=O)c3ccc(OC)c(OC)c3)CC2)cc1 | 9% | -4 | -8% | -5 | 9% | 13%
Cc1ccc(OCC(=O)N(C)CC(=O)Nc2ccccc2Cl)c([N+](=O)[O-])n1 | · | · | · | · | -30% | -1%
COc1ccc(/C=C/C(=O)OC2CCCN(C)C2)cc1 (stereo unspecified) | -4% | 26* | 7% | 48* | ? | 17%
CC(C)c1ccc(N2C=Nc3ccc(C(C)C)cc3C2)cc1 | 1% | 19* | -10% | 52* | ? | ?
Cc1ccc2nc3c(c(Nc4cccc(O)c4)c2c1)CCC3 | -13% | 2 | -1% | -12 | 22% | 5.2µM*
COc1ccc(-n2c(SCC(=O)Nc3nc(C)cs3)nnc2-c2ccoc2C)cc1 | 11% | 0 | -4%[9.22 µM] | 13 | 3% | 5.9µM*

Screening results (PubChem)
